The text below walks through data of PubChem BioAssay.

A short description of test [1]: viability loss with induced miR-34 in A549 – imaging, A549 dox-inducible miR-34, nuclei and caspase counts, primary screen (AID 1347080;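 active means compounds whose cell count with miR-34 switched on is under 0.7 times the count with it off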). The settings on record: A549 miR-34 inducible, Hoechst nuclei count, 48 h.
Test [2] in a line: viability loss in pontine glioma line – cell-based, SU-DIPG-IV, MIPE4.0, CellTiter-Glo, qHTS, dose response (AID 1347063; cut-off not given, nearly all actives have AC50 up to about 30 µM;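 further: compound exposure lasted 48 hours before the viability readout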). The settings on record: CellTiter-Glo ATP luminescence. A general note: Cellular ATP, detected with luciferase, serves as a proxy for viable cell number.
Test [3] in a line: JHH-DIPG-1 glioma cell viability, MIPE5.0 library, CellTiter-Glo luminescence, qHTS (AID 1347067; cut-off not given, nearly all actives have AC50 up to about 26 µM;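 further: cells exposed to compound for 48 hours before readout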). The following applies: JHH-DIPG-1 glioma viability, CellTiter-Glo ATP luminescence.
The nature of test [4]: growth inhibition of DIPG cells – cell-based, MIPE5.0 library, qHTS (AID 1347068; cut-off not given, nearly all actives have IC50 up to about 30 µM). The following applies: SU-DIPG-XXV viability. (In general: In qHTS, concentration-response curves come from the screen itself.)
Test [5] is described as follows: MELAS cybrid and Rieske KO viability enhancers – cell-based, MELAS cybrids, Rieske KO mouse fibroblasts, CellTiter-Glo, primary screen (AID 1508586;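 active means mean z-score across replicates of 1.96 or higher in either the MELAS or the Rieske mutant cell line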;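 further: z relative to plate mean and SD of compound and empty wells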). The following applies: low glucose.
The nature of test [6]: drug combination growth inhibition, ovarian cancer – cell-based, oncology-focused library, rucaparib conditional, profiling panel (AID 1508598). The settings on record: patient-derived ovarian cancer cells, CellTiter-Glo viability, 144 h, stronger effect = lower value.
The target of test [7] is ATP-dependent translocase ABCB1 (Homo sapiens) (UniProt P08183). Put plainly: P-glycoprotein substrate transport blockade – cell-based (AID 377; in the data active means fluorescence slope change above about 50%). The following applies: MDR1-expressing cells, fluorescent substrate accumulation slope; stronger effect = higher value; concentration not given here.
Test [8] can be described thus: P. berghei load reduction in hepatocytes – cell-based, HepG2, luciferase luminescence, HepG2 viability, primary screen (AID 624349; in the data active means parasite load remaining mostly below about 12%, no sharp cut-off; inactive means mostly above about 10%;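 further: 100% = mean of DMSO negative control wells on the same plate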). The settings on record: P. berghei liver stage in HepG2, luciferase luminescence, concentration not given here; parasite load remaining: stronger effect = lower value; viability: measured here: HepG2 viability without parasites.
Test [9] can be described thus: galactose survival enhancers in mitochondrial complex I cybrids – cell-based, galactose medium, ATP luminescence, primary screen (AID 1645843;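 active means z-score of at least 1.8 in each of two replicates, scored against plate mean and spread of sample wells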;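 further: positive z means more ATP and so rescue of galactose-driven cybrid death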). The following applies: complex I mutant cybrid cells, 72 h, stronger effect = higher value.
[10] abbreviates: stronger effect = lower value, cell number ratio, induced over uninduced.
Where [11] appears, read: measured here: relative caspase fold change +Dox/-Dox.
[12] abbreviates: measured here: total cells with miR-34 induction, stronger effect = lower value.
Setting [13] is: measured here: total cells without miR-34 induction.
Setting [14] is: MELAS cybrid survival, CellTiter-Glo 48 h, stronger effect = higher value.
The mark [15] stands for this setting: Rieske KO mouse fibroblast survival, CellTiter-Glo 72 h.

Values joined by “and” are separate entries in the source; they are usually repeats but may differ in a detail not shown here. Identical values can stand only once. Inconclusive results are not listed. Active and inactive are the calls of the source.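 How the source made its calls, unless noted: active means normalized viability below 100% at a tested concentration; inactive means the rest.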

Sequence of ATP-dependent translocase ABCB1 (Homo sapiens) (P08183 whole entry, looked up): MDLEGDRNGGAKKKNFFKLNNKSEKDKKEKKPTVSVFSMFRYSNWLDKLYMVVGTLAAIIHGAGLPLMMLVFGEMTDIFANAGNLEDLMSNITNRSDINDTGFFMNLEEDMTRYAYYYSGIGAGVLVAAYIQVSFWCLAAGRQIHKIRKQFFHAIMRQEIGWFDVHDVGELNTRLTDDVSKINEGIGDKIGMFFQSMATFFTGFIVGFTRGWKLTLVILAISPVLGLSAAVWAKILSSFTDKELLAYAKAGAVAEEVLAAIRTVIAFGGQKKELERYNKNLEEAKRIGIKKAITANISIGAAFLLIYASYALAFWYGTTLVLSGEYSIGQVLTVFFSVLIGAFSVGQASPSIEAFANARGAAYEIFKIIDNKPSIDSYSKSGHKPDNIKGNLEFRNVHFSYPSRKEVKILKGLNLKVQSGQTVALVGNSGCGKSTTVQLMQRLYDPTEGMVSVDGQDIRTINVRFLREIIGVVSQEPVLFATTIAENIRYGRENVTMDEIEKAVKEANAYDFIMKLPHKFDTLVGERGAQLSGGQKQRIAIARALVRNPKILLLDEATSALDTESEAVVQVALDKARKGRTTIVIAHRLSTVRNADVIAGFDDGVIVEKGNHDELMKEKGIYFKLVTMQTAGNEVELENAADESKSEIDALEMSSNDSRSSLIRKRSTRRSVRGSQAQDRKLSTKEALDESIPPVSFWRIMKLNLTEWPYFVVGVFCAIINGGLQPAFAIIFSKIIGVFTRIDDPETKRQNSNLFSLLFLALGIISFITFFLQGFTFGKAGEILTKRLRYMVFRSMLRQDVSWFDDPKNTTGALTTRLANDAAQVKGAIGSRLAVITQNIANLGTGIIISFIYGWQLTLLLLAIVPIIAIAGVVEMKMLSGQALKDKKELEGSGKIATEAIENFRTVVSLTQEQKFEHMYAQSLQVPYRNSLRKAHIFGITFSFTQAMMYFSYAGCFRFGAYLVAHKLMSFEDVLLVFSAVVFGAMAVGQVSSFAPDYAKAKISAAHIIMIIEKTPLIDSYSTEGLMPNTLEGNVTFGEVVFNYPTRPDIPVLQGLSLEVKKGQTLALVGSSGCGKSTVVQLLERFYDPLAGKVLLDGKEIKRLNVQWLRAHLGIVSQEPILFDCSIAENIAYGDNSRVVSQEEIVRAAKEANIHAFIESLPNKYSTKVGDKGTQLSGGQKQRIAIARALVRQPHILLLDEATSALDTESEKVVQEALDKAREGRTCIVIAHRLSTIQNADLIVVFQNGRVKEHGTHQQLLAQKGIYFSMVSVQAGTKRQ

For the compound `C[C@H](CCC(=O)O)C[C@H](C)C[C@H](C)C(=O)/C=C(\O)[C@H](C)C[C@H](C)C/C=C/[C@@H](C)[C@@H](O)[C@@H](C)[C@@H](O)C[C@@H]1CC[C@@](C)([C@H]2CC[C@@](C)([C@@H](C)O)O2)O1`, the fold change is 0.679 (active) in test [1] (setting [10]) and 0.922 in test [1] (setting [11]). For the same compound, the cell count in test [1] (setting [12]) came out at 621; in test [1] (setting [13]), 914.
Turning to `C=C(C)[C@H]1O[C@H]2CC[C@@]3(C)[C@@](O)(CC[C@H]4[C@@H]5OC(C)(C)[C@H]6C[C@@H]7C(=C)Cc8c(Cl)cc9[nH]c(c5c9c8[C@@]76O)[C@@]43C)[C@]23O[C@@H]3[C@H]1O`, the fold change in test [1] (stronger effect = lower value) is 1.28 (inactive); in [1] (setting [11]) it was 1.48. In addition, the cell count came to 1060 in test [1] (setting [12]) and 826 in test [1] (setting [13]).
Turning to `O=S(=O)(CC1CS1)c1ccc(Oc2ccccc2)cc1` (stereo not given), the results for the AC50 in test [2] and in test [3] were 20.9 µM (active) and 23.5 µM (active), respectively. The outcome in test [4] was inactive. For the same compound, the figures for the fold change in test [1] (setting [10]) and in test [1] (setting [11]) were 0.961 (inactive) and 0.577, respectively. For the same compound, the cell count in test [1] (setting [12]) came to 8270; in test [1] (setting [13]), 8600. Further, the z-score in test [5] (setting [14]) was -0.354 (inactive); in [5] (setting [15]) it was -1.56. Besides, the viability (commonly a read-out of living cells in per cent, often relative to untreated cells) is 114% (inactive) in test [6] (at 0.000305 µM, OCI-C5x cells, with rucaparib 10 µM, 100% = cells with rucaparib alone); 110% (inactive) in test [6] (at 0.000305 µM, OCI-C5x cells, without rucaparib); 95.3% (active) in test [6] (at 0.000305 µM, OCI-P5x cells, with rucaparib 20 µM, 100% = cells with rucaparib alone); 95.4% (active) in test [6] (at 0.000305 µM, OCI-P5x cells, without rucaparib); 112% (inactive) in test [6] (at 0.00122 µM, OCI-C5x cells, with rucaparib 10 µM, 100% = cells with rucaparib alone); 111% (inactive) in test [6] (at 0.00122 µM, OCI-C5x cells, without rucaparib). The viability was 98.5% (active) in test [6] (at 0.00122 µM, OCI-P5x cells, with rucaparib 20 µM, 100% = cells with rucaparib alone); 92.4% (active) in [6] (at 0.00122 µM, OCI-P5x cells, without rucaparib); 121% (inactive) in test [6] (at 0.00488 µM, OCI-C5x cells, with rucaparib 10 µM, 100% = cells with rucaparib alone); 102% (inactive) in test [6] (at 0.00488 µM, OCI-C5x cells, without rucaparib); 89.9% (active) in [6] (at 0.00488 µM, OCI-P5x cells, with rucaparib 20 µM, 100% = cells with rucaparib alone); 97.6% (active) in test [6] (at 0.00488 µM, OCI-P5x cells, without rucaparib). For the same compound, the viability in [6] (at 0.0195 µM, OCI-C5x cells, with rucaparib 10 µM, 100% = cells with rucaparib alone) is 122% (inactive); in [6] (at 0.0195 µM, OCI-C5x cells, without rucaparib), 112% (inactive); in test [6] (at 0.0195 µM, OCI-P5x cells, with rucaparib 20 µM, 100% = cells with rucaparib alone) it was 91% (active); in [6] (at 0.0195 µM, OCI-P5x cells, without rucaparib), 94.3% (active); in test [6] (at 0.0781 µM, OCI-C5x cells, with rucaparib 10 µM, 100% = cells with rucaparib alone), 121% (inactive); in [6] (at 0.0781 µM, OCI-C5x cells, without rucaparib), 102% (inactive). For the same compound, the viability was 85.3% (active) in test [6] (at 0.0781 µM, OCI-P5x cells, with rucaparib 20 µM, 100% = cells with rucaparib alone); 91.2% (active) in test [6] (at 0.0781 µM, OCI-P5x cells, without rucaparib); 120% (inactive) in [6] (at 0.313 µM, OCI-C5x cells, with rucaparib 10 µM, 100% = cells with rucaparib alone); 101% (inactive) in test [6] (at 0.313 µM, OCI-C5x cells, without rucaparib); 84.7% (active) in test [6] (at 0.313 µM, OCI-P5x cells, with rucaparib 20 µM, 100% = cells with rucaparib alone); 93.5% (active) in test [6] (at 0.313 µM, OCI-P5x cells, without rucaparib). The viability is 117% (inactive) in test [6] (at 1.25 µM, OCI-C5x cells, with rucaparib 10 µM, 100% = cells with rucaparib alone); 111% (inactive) in test [6] (at 1.25 µM, OCI-C5x cells, without rucaparib); 79% (active) in test [6] (at 1.25 µM, OCI-P5x cells, with rucaparib 20 µM, 100% = cells with rucaparib alone); 82.1% (active) in test [6] (at 1.25 µM, OCI-P5x cells, without rucaparib); 108% (inactive) in [6] (at 5 µM, OCI-C5x cells, with rucaparib 10 µM, 100% = cells with rucaparib alone); 110% (inactive) in test [6] (at 5 µM, OCI-C5x cells, without rucaparib). Besides, the viability in test [6] (at 5 µM, OCI-P5x cells, with rucaparib 20 µM, 100% = cells with rucaparib alone) is 80.3% (active); in test [6] (at 5 µM, OCI-P5x cells, without rucaparib), 81.4% (active).
With `C=C(C)[C@@H]1CCC(C)=C[C@H]1c1c(OC)cc(CCCCC)cc1OC`, the fold change in test [1] (setting [10]) was 0.935 (inactive); in test [1] (setting [11]) it was 1.03. The cell count turned out to be 5760 in [1] (setting [12]) and 6160 in test [1] (setting [13]).
In the case of `CC1(C)C(=O)N(c2ccc(C#N)c(C(F)(F)F)c2)C(=S)N1Cc1ccc(-c2cn[nH]n2)cc1`, the compound was called inactive in [4].
As to `CCCCC/C=C\C/C=C\C/C=C\C/C=C\CCCC(=O)NC`, the values for the fold change in test [1] (setting [10]) and in [1] (setting [11]) were 0.953 (inactive) and 2.18, respectively. Moreover, the cell count was 5880 in [1] (setting [12]) and 6170 in test [1] (setting [13]).
As for `C[C@H]1[C@@H](CC(C[C@H]2O[C@@H]3O[C@]4(C)CC[C@H]5[C@H](C)CC[C@@H]([C@H]2C)[C@@]35OO4)CS(=O)(=O)c2ccc(COC(=O)N(C)C)cc2)O[C@@H]2O[C@]3(C)CC[C@H]4[C@H](C)CC[C@@H]1[C@@]24OO3` (stereo not given in full), the half-maximal activity concentration (AC50) (commonly the concentration at which the activity in the assay is half-maximal) in [2] is 0.209 µM (active).
Regarding `N[C@H]1C[C@@H]1c1ccccc1`, the fluorescence slope change in [7] is 55% (active). Moreover, in [8], the parasite load remaining is 52% (inactive) and 79.2% (inactive). In addition, the viability in test [8] was 46.6% and 238%. Moreover, the z-score is 0.109 (inactive) and -0.281 (inactive) in [5] (setting [14]); -0.102 and -1.1 in [5] (setting [15]); 0.92 (inactive) in [9].
